Measurements reported in the supplement of paper PMC10849652.
Of roughly 8,800 targets only a part is listed; those with a hit were picked by preference. About 0.5% of all pairs of compound and target were hits. Unmarked numbers belong to inactive results.

How the values were obtained:
Test in all cases: log2 fold change, soluble protein after heating vs DMSO (PISA); higher = thermal stabilisation; K562 lysate, 10 uM; active = over 0.2 and 3.5 SD of the protein, either way, in both replicates (recomputed)
vemurafenib = compound: CCCS(=O)(=O)Nc1ccc(F)c(C(=O)c2c[nH]c3ncc(-c4ccc(Cl)cc4)cc23)c1F [vemurafenib]
Procedure, shortened: (§1)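 Soluble protein was defined as the supernatant remaining after 21,000xg for 90 min, following pooling of heated aliquots and adjustment to 0.5% NP-40 at 4°C. Before that, crude K562 extract at 1 mg/mL protein in PBS pH 7.4 with 1 mM MgCl2 was treated with 10 μM compound for 30 min and heated for 3 min across 48°C-58°C. Quantification used TMTpro 16plex LC-MS/MS with channel sums equalised, and values are log-two fold changes in thermal stability relative to solvent controls from duplicates.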

[1] = compound: CCCS(=O)(=O)Nc1ccc(F)c(C(=O)c2c[nH]c3ncc(Cl)cc23)c1F
Procedure, shortened: as §1

barasertib = compound: CCN(CCCOc1ccc2c(Nc3cc(CC(=O)Nc4cccc(F)c4)[nH]n3)ncnc2c1)CCOP(=O)(O)O [barasertib]
Procedure, shortened: as §1

[2] = compound: CC[C@@H]1C(=O)N(C)c2cnc(Nc3ccc(C(=O)NC4CCN(C)CC4)cc3OC)nc2N1C1CCCC1
Procedure, shortened: as §1

volasertib = compound: CC[C@@H]1C(=O)N(C)c2cnc(Nc3ccc(C(=O)N[C@H]4CC[C@H](N5CCN(CC6CC6)CC5)CC4)cc3OC)nc2N1C(C)C [volasertib]
Procedure, shortened: as §1

[3] = compound: CCn1c(C(=O)N(C2CC2)C2CC2)cc2c3c(ncn3C)c(Nc3cc(C)n(C)n3)nc21
Procedure, shortened: as §1

[4] = compound: CCn1cc(-c2ccnc3[nH]c(-c4cccc(CN(C)C)c4)cc23)c(-c2ccc(NC(=O)N(C)C)cc2)n1
Procedure, shortened: as §1

[5] = compound: CN1CCC(CNc2ccc3ncc(-c4cccc(OC(F)(F)F)c4)n3n2)CC1
Procedure, shortened: as §1

saracatinib = compound: CN1CCN(CCOc2cc(OC3CCOCC3)c3c(Nc4c(Cl)ccc5c4OCO5)ncnc3c2)CC1 [saracatinib]
Procedure, shortened: as §1

sotrastaurin = compound: CN1CCN(c2nc(C3=C(c4c[nH]c5ccccc45)C(=O)NC3=O)c3ccccc3n2)CC1 [sotrastaurin]
Procedure, shortened: as §1

alvocidib = compound: CN1CC[C@H](c2c(O)cc(O)c3c(=O)cc(-c4ccccc4Cl)oc23)[C@H](O)C1 [alvocidib]
Procedure, shortened: as §1

Tubastatin A = compound: CN1CCc2c(c3ccccc3n2Cc2ccc(C(=O)NO)cc2)C1 [Tubastatin A]
Procedure, shortened: as §1

[6] = compound: CNC(=O)C1=CC=CC=C1NC2=NC(=NC=C2Cl)NC3=C(C=C(C=C3)N4CCOCC4)OC
Procedure, shortened: as §1

defactinib = compound: CNC(=O)c1ccc(Nc2ncc(C(F)(F)F)c(NCc3nccnc3N(C)S(C)(=O)=O)n2)cc1 [defactinib]
Procedure, shortened: as §1

[7] = compound: CNc1nc(-c2ccc3c(N)n[nH]c3c2)cc(N2C[C@@H](C(=O)NC3CCCCC3)CC[C@H]2C)n1
Procedure, shortened: as §1

encorafenib = compound: COC(=O)N[C@@H](C)CNc1nccc(-c2cn(C(C)C)nc2-c2cc(Cl)cc(NS(C)(=O)=O)c2F)n1 [encorafenib]
Procedure, shortened: as §1

[8] = compound: COC(=O)[C@H](CCSC)NC(=O)C1=C(C=C(C=C1)NC[C@H](CS)N)C2=CC=CC=C2
Procedure, shortened: as §1

alisertib = compound: COc1cc(Nc2ncc3c(n2)-c2ccc(Cl)cc2C(c2c(F)cccc2OC)=NC3)ccc1C(=O)O [alisertib]
Procedure, shortened: as §1

[9] = compound: COc1cc2nc(-c3cc(F)ccc3O)nc(N[C@@H]3CNC[C@H]3C(C)(C)O)c2cc1OC
Procedure, shortened: as §1

gefitinib = compound: COc1cc2ncnc(Nc3ccc(F)c(Cl)c3)c2cc1OCCCN1CCOCC1 [gefitinib]
Procedure, shortened: as §1

Chain of UniProt P63027 (P63027 whole entry, looked up): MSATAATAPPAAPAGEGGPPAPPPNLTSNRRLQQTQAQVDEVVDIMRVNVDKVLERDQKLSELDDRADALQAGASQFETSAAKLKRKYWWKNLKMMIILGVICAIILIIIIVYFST
Chain of UniProt Q8IX07 (Q8IX07 whole entry, looked up): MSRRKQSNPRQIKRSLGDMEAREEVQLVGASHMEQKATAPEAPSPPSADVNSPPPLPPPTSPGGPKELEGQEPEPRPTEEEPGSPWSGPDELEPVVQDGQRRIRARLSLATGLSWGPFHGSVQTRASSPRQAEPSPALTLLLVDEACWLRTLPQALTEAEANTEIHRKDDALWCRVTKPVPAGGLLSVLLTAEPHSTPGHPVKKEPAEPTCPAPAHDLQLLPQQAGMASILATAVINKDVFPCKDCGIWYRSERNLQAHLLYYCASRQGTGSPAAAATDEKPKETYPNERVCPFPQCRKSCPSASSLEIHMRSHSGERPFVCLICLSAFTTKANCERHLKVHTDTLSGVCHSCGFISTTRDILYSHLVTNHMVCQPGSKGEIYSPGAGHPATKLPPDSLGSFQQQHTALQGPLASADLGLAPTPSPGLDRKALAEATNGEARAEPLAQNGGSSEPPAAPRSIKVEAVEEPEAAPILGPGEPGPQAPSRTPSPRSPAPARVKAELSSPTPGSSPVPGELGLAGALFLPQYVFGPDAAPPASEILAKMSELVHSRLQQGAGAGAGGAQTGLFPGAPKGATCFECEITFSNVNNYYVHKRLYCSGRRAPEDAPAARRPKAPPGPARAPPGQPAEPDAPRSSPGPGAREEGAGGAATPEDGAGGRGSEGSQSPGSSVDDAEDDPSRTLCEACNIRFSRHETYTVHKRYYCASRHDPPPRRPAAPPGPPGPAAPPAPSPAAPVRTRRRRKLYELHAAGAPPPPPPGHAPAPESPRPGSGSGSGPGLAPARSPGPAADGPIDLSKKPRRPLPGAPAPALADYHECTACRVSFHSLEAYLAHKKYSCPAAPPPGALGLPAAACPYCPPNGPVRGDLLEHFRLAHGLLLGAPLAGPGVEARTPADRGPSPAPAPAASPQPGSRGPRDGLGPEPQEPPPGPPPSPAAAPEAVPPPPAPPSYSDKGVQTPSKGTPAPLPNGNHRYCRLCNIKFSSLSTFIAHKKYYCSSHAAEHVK
Chain of UniProt Q86T24 (Q86T24 whole entry, looked up): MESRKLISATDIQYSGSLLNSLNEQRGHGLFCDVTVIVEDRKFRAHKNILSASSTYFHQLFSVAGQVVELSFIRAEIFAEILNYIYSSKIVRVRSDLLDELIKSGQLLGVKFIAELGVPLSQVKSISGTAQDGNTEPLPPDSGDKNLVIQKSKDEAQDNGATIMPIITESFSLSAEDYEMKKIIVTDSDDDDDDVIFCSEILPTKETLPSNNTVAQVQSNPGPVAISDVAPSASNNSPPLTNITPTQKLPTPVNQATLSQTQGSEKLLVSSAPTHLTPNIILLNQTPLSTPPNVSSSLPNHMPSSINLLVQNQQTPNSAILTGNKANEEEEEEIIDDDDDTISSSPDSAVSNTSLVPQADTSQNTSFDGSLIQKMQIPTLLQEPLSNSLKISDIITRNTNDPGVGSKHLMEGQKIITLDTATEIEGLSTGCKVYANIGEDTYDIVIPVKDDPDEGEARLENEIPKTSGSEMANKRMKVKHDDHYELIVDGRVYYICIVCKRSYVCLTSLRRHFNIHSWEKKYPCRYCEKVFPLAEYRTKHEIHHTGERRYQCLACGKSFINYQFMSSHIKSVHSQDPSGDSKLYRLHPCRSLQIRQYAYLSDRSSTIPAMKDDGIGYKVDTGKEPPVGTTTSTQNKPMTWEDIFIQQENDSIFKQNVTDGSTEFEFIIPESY
Chain of UniProt P07947 (P07947 whole entry, looked up): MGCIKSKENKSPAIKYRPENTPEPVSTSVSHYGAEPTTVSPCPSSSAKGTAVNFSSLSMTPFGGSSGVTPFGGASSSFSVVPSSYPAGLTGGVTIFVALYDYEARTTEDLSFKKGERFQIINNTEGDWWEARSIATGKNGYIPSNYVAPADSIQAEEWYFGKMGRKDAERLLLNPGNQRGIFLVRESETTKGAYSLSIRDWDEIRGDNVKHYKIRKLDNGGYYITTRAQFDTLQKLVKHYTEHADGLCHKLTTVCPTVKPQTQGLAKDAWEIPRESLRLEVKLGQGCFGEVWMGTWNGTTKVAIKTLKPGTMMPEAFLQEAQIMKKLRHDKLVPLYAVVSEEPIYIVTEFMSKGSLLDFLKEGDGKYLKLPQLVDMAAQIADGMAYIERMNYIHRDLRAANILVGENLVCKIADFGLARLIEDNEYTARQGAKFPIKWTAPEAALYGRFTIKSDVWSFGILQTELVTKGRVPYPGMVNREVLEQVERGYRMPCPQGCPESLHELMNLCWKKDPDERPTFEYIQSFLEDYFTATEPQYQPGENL
Chain of UniProt Q9BQA1 (Q9BQA1 whole entry, looked up): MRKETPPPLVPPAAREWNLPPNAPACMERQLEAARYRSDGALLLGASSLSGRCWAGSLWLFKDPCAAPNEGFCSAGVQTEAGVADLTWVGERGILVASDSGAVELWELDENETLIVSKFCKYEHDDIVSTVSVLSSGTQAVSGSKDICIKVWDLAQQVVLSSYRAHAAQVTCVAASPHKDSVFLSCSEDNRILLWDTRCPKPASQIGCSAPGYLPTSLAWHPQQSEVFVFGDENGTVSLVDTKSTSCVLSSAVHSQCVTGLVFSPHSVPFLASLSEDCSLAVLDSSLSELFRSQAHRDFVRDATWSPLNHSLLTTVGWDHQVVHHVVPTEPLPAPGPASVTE
Chain of UniProt Q5VUA4 (Q5VUA4 whole entry, looked up): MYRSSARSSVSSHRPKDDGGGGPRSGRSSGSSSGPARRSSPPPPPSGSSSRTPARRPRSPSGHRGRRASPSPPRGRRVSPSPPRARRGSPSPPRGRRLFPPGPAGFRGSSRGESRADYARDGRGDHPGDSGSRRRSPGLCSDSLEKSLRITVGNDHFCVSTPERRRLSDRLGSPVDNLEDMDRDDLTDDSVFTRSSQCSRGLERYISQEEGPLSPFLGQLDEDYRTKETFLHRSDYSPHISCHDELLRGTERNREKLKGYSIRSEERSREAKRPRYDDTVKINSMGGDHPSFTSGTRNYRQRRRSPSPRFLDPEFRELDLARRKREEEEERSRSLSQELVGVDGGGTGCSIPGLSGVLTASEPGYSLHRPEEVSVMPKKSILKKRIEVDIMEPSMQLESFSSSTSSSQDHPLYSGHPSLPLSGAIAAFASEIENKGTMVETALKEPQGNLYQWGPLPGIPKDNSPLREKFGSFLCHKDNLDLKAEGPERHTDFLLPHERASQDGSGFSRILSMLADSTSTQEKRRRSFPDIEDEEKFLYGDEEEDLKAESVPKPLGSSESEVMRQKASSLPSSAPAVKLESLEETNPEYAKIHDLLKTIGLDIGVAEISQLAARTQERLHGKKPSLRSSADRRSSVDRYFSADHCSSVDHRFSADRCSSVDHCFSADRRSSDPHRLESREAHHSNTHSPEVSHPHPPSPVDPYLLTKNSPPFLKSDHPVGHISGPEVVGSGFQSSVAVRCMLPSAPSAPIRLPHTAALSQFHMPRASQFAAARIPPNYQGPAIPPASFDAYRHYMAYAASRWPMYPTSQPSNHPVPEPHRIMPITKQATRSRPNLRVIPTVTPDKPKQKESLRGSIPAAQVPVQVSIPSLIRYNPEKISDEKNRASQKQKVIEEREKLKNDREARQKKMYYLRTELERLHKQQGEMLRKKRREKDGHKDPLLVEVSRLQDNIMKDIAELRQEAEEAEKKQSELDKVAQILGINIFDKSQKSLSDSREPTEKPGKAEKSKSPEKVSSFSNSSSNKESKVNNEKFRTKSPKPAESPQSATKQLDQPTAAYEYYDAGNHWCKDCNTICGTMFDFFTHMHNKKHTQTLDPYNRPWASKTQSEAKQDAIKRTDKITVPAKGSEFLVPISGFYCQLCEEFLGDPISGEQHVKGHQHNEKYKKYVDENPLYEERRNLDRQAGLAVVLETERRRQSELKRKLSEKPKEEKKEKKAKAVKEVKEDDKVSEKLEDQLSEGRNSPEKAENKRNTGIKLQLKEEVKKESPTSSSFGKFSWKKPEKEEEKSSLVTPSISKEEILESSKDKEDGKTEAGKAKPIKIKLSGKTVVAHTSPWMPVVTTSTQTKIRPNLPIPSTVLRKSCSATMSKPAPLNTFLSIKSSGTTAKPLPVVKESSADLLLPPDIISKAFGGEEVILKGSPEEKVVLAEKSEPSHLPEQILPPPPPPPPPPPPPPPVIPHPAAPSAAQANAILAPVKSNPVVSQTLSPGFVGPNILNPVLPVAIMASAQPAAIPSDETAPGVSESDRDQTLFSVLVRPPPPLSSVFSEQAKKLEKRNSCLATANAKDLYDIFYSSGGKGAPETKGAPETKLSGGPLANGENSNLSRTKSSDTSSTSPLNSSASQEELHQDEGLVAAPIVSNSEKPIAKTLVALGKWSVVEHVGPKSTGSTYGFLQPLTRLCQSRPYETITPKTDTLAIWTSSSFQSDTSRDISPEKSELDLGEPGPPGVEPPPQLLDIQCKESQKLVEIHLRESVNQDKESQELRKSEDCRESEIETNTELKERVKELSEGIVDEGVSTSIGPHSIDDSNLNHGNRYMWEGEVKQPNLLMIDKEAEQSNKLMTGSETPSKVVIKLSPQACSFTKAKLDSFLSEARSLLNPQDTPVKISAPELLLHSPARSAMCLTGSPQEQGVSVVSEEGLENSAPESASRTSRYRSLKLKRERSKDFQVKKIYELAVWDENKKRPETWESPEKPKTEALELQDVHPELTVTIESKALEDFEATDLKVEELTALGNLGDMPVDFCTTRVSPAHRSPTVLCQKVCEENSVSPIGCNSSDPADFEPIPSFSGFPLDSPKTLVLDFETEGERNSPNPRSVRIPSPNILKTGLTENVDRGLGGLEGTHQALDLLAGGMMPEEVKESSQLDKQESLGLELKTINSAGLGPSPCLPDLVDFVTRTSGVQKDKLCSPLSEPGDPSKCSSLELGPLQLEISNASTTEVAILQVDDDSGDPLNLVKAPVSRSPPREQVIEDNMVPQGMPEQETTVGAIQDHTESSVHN

Target | log2 fold change (vemurafenib) | log2 fold change [1] | log2 fold change (barasertib) | log2 fold change [2] | log2 fold change (volasertib) | log2 fold change [3] | log2 fold change [4] | log2 fold change [5] | log2 fold change (saracatinib) | log2 fold change (sotrastaurin) | log2 fold change (alvocidib) | log2 fold change (Tubastatin A) | log2 fold change [6] | log2 fold change (defactinib) | log2 fold change [7] | log2 fold change (encorafenib) | log2 fold change [8] | log2 fold change (alisertib) | log2 fold change [9] | log2 fold change (gefitinib)
VPS11 (UniProt Q9H270) | -0.002 | 0.034 | 0.013 | -0.033 | -0.038 | 0.015 | -0.051 | -0.007 | 0.039 | 0.019 | 0.039 | -0.113 | 0.023 | 0.022 | -0.026 | 0.016 | -0.096 | 0.002 | 0.019 | -0.007
WDHD1 (UniProt O75717) | -0.03 | 0.022 | -0.02 | -0.011 | -0.026 | -0.001 | 0.078 | -0.066 | 0.024 | 0.003 | 0.042 | -0.073 | 0.004 | -0.002 | -0.011 | -0.019 | 0.098 | -0.016 | -0.003 | 0.015
ZMYM4 (UniProt Q5VZL5) | 0.008 | 0.003 | 0.126 | 0.013 | 0.041 | 0.033 | 0.013 | 0.029 | 0.023 | 0.043 | -0.071 | -0.089 | -0.015 | 0.096 | 0.188 | 0.063 | 0.016 | -0.004 | 0.004 | 0.047
ZNF318 (UniProt Q5VUA4) | 0.089 | 0.025 | 0.077 | 0.025 | 0.011 | -0.007 | 0.086 | -0.033 | 0.079 | 0.047 | 0.033 | -0.177 | 0.034 | -0.055 | -0.002 | 0.03 | 0.117 | 0.03 | 0.142 | 0.025
VAMP2 (UniProt P63027) | 0.002 | -0.027 | 0.012 | -0.286 (active) | 0.009 | 0.02 | 0.057 | 0.091 | 0.033 | -0.028 | 0.019 | 0.027 | 0.035 | 0.112 | -0.01 | 0.05 | -0.057 | 0.014 | 0.001 | 0.018
ZFYVE19 (UniProt Q96K21) | 0 | 0.02 | 0.016 | 0.077 | 0.023 | 0.006 | -0.232 (active) | 0.126 | -0.027 | 0.013 | -0.141 | 0.026 | -0.037 | -0.002 | 0.008 | -0.001 | -0.04 | 0.008 | 0 | 0.019
WDR20 isoform 7 (UniProt Q8TBZ3) | 0.047 | 0 | 0.087 | 0.054 | -0.039 | -0.017 | 0.039 | -0.039 | 0.065 | -0.036 | -0.041 | -0.035 | 0.02 | -0.049 | -0.13 | 0.078 | -0.114 | 0.175 | -0.002 | -0.149
ZFPM1 (UniProt Q8IX07) | 0.088 | 0.007 | 0.031 | -0.017 | 0.02 | -0.042 | -0.001 | -0.021 | 0.014 | -0.009 | 0.014 | 0.024 | -0.022 | 0 | 0.007 | 0.072 | -0.009 | -0.011 | 0.018 | -0.006
UNC13D (UniProt Q70J99) | 0.039 | 0.027 | 0.024 | -0.073 | -0.083 | 0.012 | 0.026 | -0.015 | 0.05 | -0.022 | 0.015 | -0.117 | 0.014 | 0.026 | -0.035 | 0.059 | 0.054 | -0.005 | 0.001 | -0.034
WAC (UniProt Q9BTA9) | 0.018 | 0.051 | 0.077 | 0 | -0.003 | 0.051 | 0.061 | 0.024 | 0.013 | -0.002 | -0.008 | -0.035 | 0.068 | 0.013 | 0.007 | -0.006 | 0.118 | -0.019 | -0.01 | 0.009
YES1 (UniProt P07947) | 0.068 | 0.088 | 0.334 | -0.086 | -0.205 | -0.106 | -0.146 | -0.007 | 0.331 | -0.084 | -0.065 | 0.171 | -0.003 | -0.228 | -0.094 | -0.009 | -0.024 | 0.049 | 0.087 | -0.13
VPS39 (UniProt Q96JC1) | -0.034 | 0.014 | 0.022 | -0.029 | -0.045 | 0.001 | 0.73 (active) | -0.151 | 0.018 | -0.008 | 0.268 (active) | -0.06 | 0.036 | 0.011 | 0.007 | 0.043 | -0.218 | 0.041 | 0.026 | -0.041
VPS33A (UniProt Q96AX1) | -0.012 | 0.022 | 0.037 | 0.018 | -0.042 | 0.018 | -0.041 | -0.033 | -0.001 | 0.03 | -0.01 | -0.077 | 0.033 | 0.012 | -0.011 | 0.028 | -0.044 | 0.021 | -0.022 | 0.027
USP34 (UniProt Q70CQ2) | 0.006 | 0.039 | 0.048 | -0.054 | -0.052 | 0.014 | 0.027 | -0.079 | 0.026 | -0.008 | 0.035 | -0.045 | 0.009 | 0.006 | -0.014 | 0.033 | 0.09 | 0 | 0.017 | 0.013
ZBTB33 (UniProt Q86T24) | 0.01 | -0.017 | -0.199 | -0.002 | -0.673 (active) | 0 | 0.034 | -0.008 | 0.033 | 0.015 | -0.028 | -0.005 | -0.178 | -0.062 | 0.119 | 0.018 | -0.004 | -0.059 | -0.307 | 0.086
WDR77 (UniProt Q9BQA1) | -0.095 | -0.012 | -0.045 | -0.029 | 0.004 | 0.022 | -0.004 | 0.011 | -0.032 | 0.001 | 0.242 (active) | 0.004 | 0.002 | -0.012 | 0.012 | 0.055 | -0.07 | -0.031 | -0.024 | -0.003
